Results: PubChem BioAssay (NCI)
About 79,000 compounds went through this panel and 15% of them were active in at least one assay; those are over-represented in the sample as a whole. Active and inactive are the calls of the source. Rule as the data show it: active = growth inhibition above about 70%; inactive = the rest.

How the values were obtained:
[1] = NCI Yeast Anticancer Drug Screen. Data for the rad52 strain (AID 147);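 also: 0% = growth of vehicle-treated control cultures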; conditions: S. cerevisiae rad52 mutant growth inhibition, stronger effect = higher value
Procedure, shortened: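 Read-out: growth inhibition versus vehicle-treated controls. Cells were a DNA repair-deficient yeast strain treated with compounds.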

[2] = NCI Yeast Anticancer Drug Screen. Data for the wt1 strain (AID 149);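 also: 0% = growth of vehicle-treated wt1 cultures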; conditions: S. cerevisiae wt1 strain (SPY 50644) growth inhibition, stronger effect = higher value
Procedure, shortened: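 Measured: growth of wt1 yeast under compound versus vehicle treatment, reported as inhibition.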

[3] = NCI Yeast Anticancer Drug Screen. Data for the rad50EPP+ strain (AID 151);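 also: 0% = growth of vehicle-treated control cultures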; conditions: S. cerevisiae rad50 mutant strain, stronger effect = higher value
Procedure, shortened: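 Growth inhibition read against vehicle controls in rad50EPP+ yeast, a strain altered in DNA damage repair, after compound exposure.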

[4] = NCI Yeast Anticancer Drug Screen. Data for the mgt1 strain (AID 153); conditions: S. cerevisiae mgt1 mutant growth inhibition, stronger effect = higher value
Procedure, shortened: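 mgt1 yeast grown with test compound; read-out is growth inhibition versus vehicle-treated cultures.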

[5] = NCI Yeast Anticancer Drug Screen. Data for the rad50 strain (AID 155);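 also: 0% = growth of vehicle-only cultures of the same strain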; conditions: S. cerevisiae rad50 strain growth inhibition, stronger effect = higher value
Procedure, shortened: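 Growth of the mutant yeast was measured after compound exposure and referenced to vehicle-treated cultures.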

[6] = NCI Yeast Anticancer Drug Screen. Data for the mec2-1 strain (AID 157); conditions: S. cerevisiae mec2-1 strain, stronger effect = higher value
Procedure, shortened: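 Yeast mec2-1 mutant treated with compound. Readout: growth inhibition vs vehicle controls.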

[7] = NCI Yeast Anticancer Drug Screen. Data for the rad14 strain (AID 159);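 also: 0% = growth of vehicle-treated control cultures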; conditions: S. cerevisiae rad14 strain growth inhibition, stronger effect = higher value
Procedure, shortened: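 Here, inhibition of yeast growth was measured after compound exposure, using a strain with a genetic defect in DNA damage repair and vehicle-treated cultures as the reference.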

[8] = NCI Yeast Anticancer Drug Screen. Data for the sgs1 mgt1 strain (AID 161);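 also: 0% = growth of cultures given vehicle only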; conditions: S. cerevisiae sgs1 mgt1 strain, stronger effect = higher value
Procedure, shortened: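 Inhibition of yeast growth, normalised to vehicle-treated controls, is reported for a strain bearing genetic alterations in DNA damage repair.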

[9] = NCI Yeast Anticancer Drug Screen. Data for the CLN2oe strain (AID 163);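 also: 0% = growth of vehicle-only control cultures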; conditions: S. cerevisiae CLN2oe strain, stronger effect = higher value
Procedure, shortened: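 Read-out: yeast growth inhibition, expressed relative to vehicle-only controls. The strain bears an engineered cell-cycle alteration.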

[10] = NCI Yeast Anticancer Drug Screen. Data for the cln2 rad14 strain (AID 165);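 also: 0% = growth equal to vehicle treated cultures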; conditions: S. cerevisiae cln2 rad14 strain, stronger effect = higher value
Procedure, shortened: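 cln2 rad14 yeast strain; compound exposure; growth inhibition read vs vehicle controls.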

[11] = NCI Yeast Anticancer Drug Screen. Data for the bub3 strain (AID 167); conditions: S. cerevisiae bub3 mutant strain, stronger effect = higher value
Procedure, shortened: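 Whole-cell yeast assay. The mutant strain was incubated with compounds, and growth inhibition was determined by comparison with vehicle-treated cells.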

[12] = NCI Yeast Anticancer Drug Screen. Data for the wt2 strain (AID 169);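 also: 0% = growth of vehicle-treated yeast cultures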; conditions: S. cerevisiae wt2 strain growth inhibition, stronger effect = higher value
Procedure, shortened: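 Read-out: growth inhibition versus vehicle-treated control cultures after compound exposure of the yeast strain.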

[13] = NCI Yeast Anticancer Drug Screen. Data for the mlh1 strain (AID 171);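 also: 0% = growth of vehicle-treated control cultures of the same strain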; conditions: S. cerevisiae mlh1 strain growth inhibition, stronger effect = higher value
Procedure, shortened: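 Read-out: growth inhibition versus vehicle controls. Strain: engineered yeast with a defined DNA repair or cell cycle defect, compound-treated.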

[14] = NCI Yeast Anticancer Drug Screen. Data for the sgs1 strain (AID 173);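 also: 0% = growth of vehicle-only control cultures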; conditions: S. cerevisiae sgs1 mutant, stronger effect = higher value
Procedure, shortened: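 Read-out: yeast growth inhibition relative to vehicle controls, following compound exposure of a strain with a defined DNA repair/cell cycle alteration.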

[15] = NCI Yeast Anticancer Drug Screen. Data for the mlh1 rad18 strain (AID 175); conditions: S. cerevisiae mlh1 rad18 strain growth inhibition, stronger effect = higher value
Procedure, shortened: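 Yeast w/ defined DNA-repair lesions; compound exposure; growth vs vehicle controls → % inhibition.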

[16] = NCI Yeast Anticancer Drug Screen. Data for the rad18 strain (AID 177); conditions: S. cerevisiae rad18 mutant growth inhibition, stronger effect = higher value
Procedure, shortened: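 Readout: growth inhibition vs vehicle controls. Cells: genetically altered yeast strain, DNA repair defect.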

[17] = at 5.0 µM (retest, dose inferred, filed as 0.5)
[18] = at 50.0 µM (retest, dose inferred, filed as 5.0)

Measured: growth inhibition

CCCCc1ccc(-n2c(C)c(COC(=O)NC)c(COC(=O)NC)c2C)cc1
active: [1]; at 33.0 µM 98% | [1]; at 100.0 µM 93% | [2]; at 33.0 µM 99% | [2]; at 100.0 µM 91% | [3]; at 33.0 µM 90% | [3]; at 100.0 µM 92% | [4]; at 33.0 µM 99% | [4]; at 100.0 µM 94% | [5]; at 33.0 µM 93% | [5]; [18] 95% | [5]; at 50.0 µM 90.6% | [5]; at 100.0 µM 90% | [6]; at 33.0 µM 99% | [6]; [18] 98% | [6]; at 50.0 µM 92.6% | [6]; at 100.0 µM 93% | [7]; at 11.0 µM 89% | [7]; at 33.0 µM 97% | [7]; at 100.0 µM 89% | [8]; at 50.0 µM 88.5% | [9]; at 33.0 µM 97% | [9]; at 100.0 µM 94% | [10]; at 50.0 µM 81.5% | [11]; at 33.0 µM 99% | [11]; at 50.0 µM 85.5% | [11]; at 100.0 µM 88% | [12]; at 33.0 µM 98% | [12]; at 100.0 µM 94% | [13]; at 11.0 µM 83% | [13]; at 33.0 µM 97% | [13]; at 100.0 µM 87% | [14]; at 33.0 µM 98% | [14]; at 100.0 µM 91% | [15]; [18] 98% | [15]; at 50.0 µM 91.2% | [16]; at 33.0 µM 95% | [16]; at 100.0 µM 77%
inactive: [1]; at 1.2 µM -40% | [1]; at 3.7 µM -10% | [1]; at 11.0 µM 5% | [2]; at 1.2 µM -48% | [2]; at 3.7 µM -44% | [2]; at 11.0 µM -13% | [3]; at 1.2 µM -18% | [3]; at 3.7 µM -13% | [3]; at 11.0 µM -6% | [4]; at 1.2 µM -43% | [4]; at 3.7 µM -41% | [4]; at 11.0 µM 19% | [5]; at 1.2 µM -36% | [5]; at 3.7 µM -30% | [5]; [17] 19% | [5]; at 11.0 µM 31% | [6]; at 1.2 µM -28% | [6]; at 3.7 µM -21% | [6]; [17] 14% | [6]; at 11.0 µM 24% | [7]; at 1.2 µM -29% | [7]; at 3.7 µM -11% | [8]; [17] 26% | [8]; [18] 57% | [9]; at 1.2 µM -23% | [9]; at 3.7 µM -1% | [9]; at 11.0 µM 5% | [10]; [17] 21% | [10]; [18] -28% | [11]; at 1.2 µM -36% | [11]; at 3.7 µM -39% | [11]; [17] 11% | [11]; at 11.0 µM 56% | [11]; [18] 4% | [12]; at 1.2 µM -24% | [12]; at 3.7 µM -10% | [12]; at 11.0 µM 5% | [13]; at 1.2 µM -39% | [13]; at 3.7 µM -18% | [14]; at 1.2 µM -3% | [14]; at 3.7 µM -2% | [14]; at 11.0 µM 47% | [15]; [17] 18% | [16]; at 1.2 µM -27% | [16]; at 3.7 µM -1% | [16]; at 11.0 µM 59%
